What was measured:
Test in all cases: DAPPL (digital affinity profiling via proximity ligation, sequencing); 10 mM Tris-HCl pH 7.5, 50 mM NaCl, 1 mM DTT, 4% glycerol, room temperature, 30 min; GST-TFs on glutathione beads, 16-mer random dsDNA library, 0.1% formaldehyde crosslink after washing; high values mean tight binding
FLI1 = biological target: T1, FLI1 (Homo sapiens, UniProt Q01543 1-452); conditions: protein: recombinant; tags: N-terminal GST; dsDNA, one strand shown
T1 sequence: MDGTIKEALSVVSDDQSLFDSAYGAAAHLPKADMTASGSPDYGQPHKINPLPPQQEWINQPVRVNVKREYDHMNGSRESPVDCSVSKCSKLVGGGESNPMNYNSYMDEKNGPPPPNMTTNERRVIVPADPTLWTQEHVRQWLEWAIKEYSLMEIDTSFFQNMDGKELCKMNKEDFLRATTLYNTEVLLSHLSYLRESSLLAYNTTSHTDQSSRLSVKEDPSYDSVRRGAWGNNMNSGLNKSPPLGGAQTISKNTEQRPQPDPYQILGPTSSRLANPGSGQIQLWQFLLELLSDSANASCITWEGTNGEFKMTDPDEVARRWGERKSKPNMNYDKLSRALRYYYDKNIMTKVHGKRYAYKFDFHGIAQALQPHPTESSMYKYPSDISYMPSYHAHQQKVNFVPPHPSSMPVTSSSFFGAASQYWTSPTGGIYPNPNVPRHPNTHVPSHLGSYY
Procedure, shortened: (§1)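 Yeast served to express human transcription factors as GST fusions, which were then captured on glutathione beads and labelled with DNA barcodes. Pooled with a tag-only sample, they were incubated with 200 nmole of a 16-mer random double-stranded DNA library for 30 min at room temperature in Tris/NaCl/DTT/glycerol buffer, washed, crosslinked with 0.1% formaldehyde, ligated by proximity, amplified by PCR and sequenced. Dividing each hexamer's read frequency for a factor by its frequency for the tag-only sample gives the binding signal.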

ELK1 = biological target: T2, ELK1 (Homo sapiens, UniProt P19419 1-428); conditions: protein: recombinant; tags: N-terminal GST; dsDNA, one strand shown
T2 sequence: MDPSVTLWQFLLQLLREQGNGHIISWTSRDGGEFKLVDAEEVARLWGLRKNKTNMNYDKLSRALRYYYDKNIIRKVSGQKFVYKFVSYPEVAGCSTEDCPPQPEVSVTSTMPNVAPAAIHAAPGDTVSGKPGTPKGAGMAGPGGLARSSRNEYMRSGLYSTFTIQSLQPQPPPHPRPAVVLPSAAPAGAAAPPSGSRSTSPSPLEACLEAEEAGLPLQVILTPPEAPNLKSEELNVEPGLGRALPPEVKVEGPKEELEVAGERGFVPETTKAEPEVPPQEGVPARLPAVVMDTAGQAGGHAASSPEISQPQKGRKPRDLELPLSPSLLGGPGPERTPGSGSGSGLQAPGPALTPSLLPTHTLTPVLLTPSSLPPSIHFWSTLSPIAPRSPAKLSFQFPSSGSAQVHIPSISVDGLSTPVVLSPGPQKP
Procedure, shortened: as §1

GABPA = biological target: T3, GABPA (Homo sapiens, UniProt Q06546 1-454); conditions: protein: recombinant; tags: N-terminal GST; dsDNA, one strand shown
T3 sequence: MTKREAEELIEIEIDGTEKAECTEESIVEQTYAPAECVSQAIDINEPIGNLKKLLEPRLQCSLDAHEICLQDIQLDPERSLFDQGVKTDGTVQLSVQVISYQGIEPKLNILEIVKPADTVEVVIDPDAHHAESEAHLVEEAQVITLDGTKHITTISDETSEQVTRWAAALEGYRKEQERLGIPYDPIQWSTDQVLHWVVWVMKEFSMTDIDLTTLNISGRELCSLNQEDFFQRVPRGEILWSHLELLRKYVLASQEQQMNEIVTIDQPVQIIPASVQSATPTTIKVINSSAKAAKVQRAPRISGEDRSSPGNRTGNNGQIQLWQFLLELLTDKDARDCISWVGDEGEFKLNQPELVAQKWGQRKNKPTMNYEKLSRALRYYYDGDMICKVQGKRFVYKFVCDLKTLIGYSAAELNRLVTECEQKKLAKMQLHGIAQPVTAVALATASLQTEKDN
Procedure, shortened: as §1

ERG = biological target: T4, ERG (Homo sapiens, UniProt P11308 1-479); conditions: protein: recombinant; tags: N-terminal GST; dsDNA, one strand shown
T4 sequence: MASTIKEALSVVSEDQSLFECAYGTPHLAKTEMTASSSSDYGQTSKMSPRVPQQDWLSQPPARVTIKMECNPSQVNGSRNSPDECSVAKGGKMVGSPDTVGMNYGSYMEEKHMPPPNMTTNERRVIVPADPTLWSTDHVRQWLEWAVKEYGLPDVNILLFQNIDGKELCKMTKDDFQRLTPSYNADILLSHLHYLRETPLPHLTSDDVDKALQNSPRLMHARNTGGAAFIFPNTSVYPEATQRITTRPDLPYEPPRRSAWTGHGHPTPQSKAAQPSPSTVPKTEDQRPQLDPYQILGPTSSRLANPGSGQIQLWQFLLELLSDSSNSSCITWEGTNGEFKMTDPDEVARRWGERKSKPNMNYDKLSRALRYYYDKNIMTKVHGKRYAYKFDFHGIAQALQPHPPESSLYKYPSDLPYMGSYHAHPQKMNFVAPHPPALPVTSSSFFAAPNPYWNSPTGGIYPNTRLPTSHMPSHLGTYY
Procedure, shortened: as §1

ELF1 = ELF1 (Homo sapiens, UniProt P32519 1-619); conditions: protein: recombinant; tags: N-terminal GST; dsDNA, one strand shown
Procedure, shortened: as §1

EHF = biological target: T5, EHF (Homo sapiens, UniProt Q9NZC4 1-300); conditions: protein: recombinant; tags: N-terminal GST; dsDNA, one strand shown
T5 sequence: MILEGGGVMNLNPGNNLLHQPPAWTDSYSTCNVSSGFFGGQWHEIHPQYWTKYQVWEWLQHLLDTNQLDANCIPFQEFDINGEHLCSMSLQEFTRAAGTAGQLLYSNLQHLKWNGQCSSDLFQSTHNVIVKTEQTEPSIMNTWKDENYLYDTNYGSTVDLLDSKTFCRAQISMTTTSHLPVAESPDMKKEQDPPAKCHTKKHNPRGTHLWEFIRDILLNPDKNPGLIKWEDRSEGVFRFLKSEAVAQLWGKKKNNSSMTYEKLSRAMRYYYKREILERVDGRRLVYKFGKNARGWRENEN
Procedure, shortened: as §1

SPI1 = SPI1 (Homo sapiens, UniProt P17947 1-270); conditions: protein: recombinant; tags: N-terminal GST; dsDNA, one strand shown
Procedure, shortened: as §1

SPIB = SPIB (Homo sapiens, UniProt Q01892 1-262); conditions: protein: recombinant; tags: N-terminal GST; dsDNA, one strand shown
Procedure, shortened: as §1

ELK3 = biological target: T6, ELK3 (Homo sapiens, UniProt P41970 1-407); conditions: protein: recombinant; tags: N-terminal GST; dsDNA, one strand shown
T6 sequence: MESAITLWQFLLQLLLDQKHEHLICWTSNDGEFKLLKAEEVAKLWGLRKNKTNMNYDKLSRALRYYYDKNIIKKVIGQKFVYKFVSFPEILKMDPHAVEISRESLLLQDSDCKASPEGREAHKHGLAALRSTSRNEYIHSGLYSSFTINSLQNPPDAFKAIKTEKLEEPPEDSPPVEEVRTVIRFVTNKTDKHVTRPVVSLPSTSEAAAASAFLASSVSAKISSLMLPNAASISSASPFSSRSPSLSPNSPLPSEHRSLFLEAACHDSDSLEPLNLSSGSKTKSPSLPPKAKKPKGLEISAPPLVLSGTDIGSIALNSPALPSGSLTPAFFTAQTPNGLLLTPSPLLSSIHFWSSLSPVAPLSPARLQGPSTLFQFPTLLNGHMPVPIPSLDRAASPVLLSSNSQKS
Procedure, shortened: as §1

FEV = biological target: T7, FEV (Homo sapiens, UniProt Q99581 1-238); conditions: protein: recombinant; tags: N-terminal GST; dsDNA, one strand shown
T7 sequence: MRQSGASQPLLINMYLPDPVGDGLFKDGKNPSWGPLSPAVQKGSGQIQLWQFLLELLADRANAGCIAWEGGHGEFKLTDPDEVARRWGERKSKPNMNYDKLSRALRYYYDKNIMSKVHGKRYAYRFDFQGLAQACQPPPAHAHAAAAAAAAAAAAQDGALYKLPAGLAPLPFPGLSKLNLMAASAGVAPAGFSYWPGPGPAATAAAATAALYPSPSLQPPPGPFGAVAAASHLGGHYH
Procedure, shortened: as §1

ETV5 = ETV5 (Homo sapiens, UniProt P41161 1-510); conditions: protein: recombinant; tags: N-terminal GST; dsDNA, one strand shown
Procedure, shortened: as §1

HSF1 = HSF1 (Homo sapiens, UniProt Q00613 1-529); conditions: protein: recombinant; tags: N-terminal GST; chain copies: 3; dsDNA, one strand shown
Procedure, shortened: as §1

SPIC = biological target: T8, SPIC (Homo sapiens, UniProt Q8N5J4 1-248); conditions: protein: recombinant; tags: N-terminal GST; dsDNA, one strand shown
T8 sequence: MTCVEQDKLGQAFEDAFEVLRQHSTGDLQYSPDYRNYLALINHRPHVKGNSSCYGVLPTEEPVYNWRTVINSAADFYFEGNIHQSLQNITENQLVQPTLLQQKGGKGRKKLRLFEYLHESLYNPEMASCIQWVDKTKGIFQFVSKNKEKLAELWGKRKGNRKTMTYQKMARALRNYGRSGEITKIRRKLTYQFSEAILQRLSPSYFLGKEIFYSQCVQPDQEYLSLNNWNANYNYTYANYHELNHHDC
Procedure, shortened: as §1

ELF4 = ELF4 (Homo sapiens, UniProt Q99607 1-663); conditions: protein: recombinant; tags: N-terminal GST; dsDNA, one strand shown
Procedure, shortened: as §1

ELK4 = biological target: T9, ELK4 (Homo sapiens, UniProt P28324-2 1-405); conditions: protein: recombinant; tags: N-terminal GST; dsDNA, one strand shown
T9 sequence: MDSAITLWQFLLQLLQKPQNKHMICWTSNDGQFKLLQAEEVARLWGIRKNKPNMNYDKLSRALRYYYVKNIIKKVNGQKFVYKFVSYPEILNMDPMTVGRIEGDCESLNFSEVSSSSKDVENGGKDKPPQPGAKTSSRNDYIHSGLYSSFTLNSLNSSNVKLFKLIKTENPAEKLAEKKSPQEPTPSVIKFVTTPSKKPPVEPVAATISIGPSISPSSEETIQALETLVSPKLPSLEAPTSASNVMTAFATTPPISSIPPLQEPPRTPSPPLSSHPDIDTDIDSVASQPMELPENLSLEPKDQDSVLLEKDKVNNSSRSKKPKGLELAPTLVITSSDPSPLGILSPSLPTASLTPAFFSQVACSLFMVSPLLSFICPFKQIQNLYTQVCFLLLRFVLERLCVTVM
Procedure, shortened: as §1

ETV2 = biological target: T10, ETV2 (Homo sapiens, UniProt O00321 1-342); conditions: protein: recombinant; tags: N-terminal GST; dsDNA, one strand shown
T10 sequence: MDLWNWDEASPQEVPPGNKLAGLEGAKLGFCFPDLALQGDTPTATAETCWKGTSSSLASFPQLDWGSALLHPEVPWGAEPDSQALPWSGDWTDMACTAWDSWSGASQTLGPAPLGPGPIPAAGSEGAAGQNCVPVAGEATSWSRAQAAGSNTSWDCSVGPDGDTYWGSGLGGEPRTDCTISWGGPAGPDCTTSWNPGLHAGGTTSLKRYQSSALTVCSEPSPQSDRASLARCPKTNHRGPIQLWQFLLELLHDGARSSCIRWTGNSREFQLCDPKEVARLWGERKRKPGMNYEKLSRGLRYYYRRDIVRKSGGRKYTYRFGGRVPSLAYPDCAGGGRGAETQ
Procedure, shortened: as §1

ELF3 = biological target: T11, ELF3 (Homo sapiens, UniProt P78545 1-371); conditions: protein: recombinant; tags: N-terminal GST; dsDNA, one strand shown
T11 sequence: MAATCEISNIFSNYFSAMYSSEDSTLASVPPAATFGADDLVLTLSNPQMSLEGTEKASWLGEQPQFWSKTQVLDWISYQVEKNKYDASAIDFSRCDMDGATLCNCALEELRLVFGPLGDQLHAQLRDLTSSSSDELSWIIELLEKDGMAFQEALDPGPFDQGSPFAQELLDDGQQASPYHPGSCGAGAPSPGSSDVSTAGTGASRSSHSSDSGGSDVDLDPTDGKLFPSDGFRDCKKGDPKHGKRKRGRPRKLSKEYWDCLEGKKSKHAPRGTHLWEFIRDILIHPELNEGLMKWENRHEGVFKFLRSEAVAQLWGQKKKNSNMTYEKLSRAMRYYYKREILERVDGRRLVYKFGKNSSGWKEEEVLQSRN
Procedure, shortened: as §1

CRX = CRX (Homo sapiens, UniProt O43186 1-299); conditions: protein: recombinant; tags: N-terminal GST; dsDNA, one strand shown
Procedure, shortened: as §1

ETV1 = ETV1 (Homo sapiens, UniProt P50549 1-477); conditions: protein: recombinant; tags: N-terminal GST; dsDNA, one strand shown
Procedure, shortened: as §1

Sequence of ELF1 (P32519 whole entry): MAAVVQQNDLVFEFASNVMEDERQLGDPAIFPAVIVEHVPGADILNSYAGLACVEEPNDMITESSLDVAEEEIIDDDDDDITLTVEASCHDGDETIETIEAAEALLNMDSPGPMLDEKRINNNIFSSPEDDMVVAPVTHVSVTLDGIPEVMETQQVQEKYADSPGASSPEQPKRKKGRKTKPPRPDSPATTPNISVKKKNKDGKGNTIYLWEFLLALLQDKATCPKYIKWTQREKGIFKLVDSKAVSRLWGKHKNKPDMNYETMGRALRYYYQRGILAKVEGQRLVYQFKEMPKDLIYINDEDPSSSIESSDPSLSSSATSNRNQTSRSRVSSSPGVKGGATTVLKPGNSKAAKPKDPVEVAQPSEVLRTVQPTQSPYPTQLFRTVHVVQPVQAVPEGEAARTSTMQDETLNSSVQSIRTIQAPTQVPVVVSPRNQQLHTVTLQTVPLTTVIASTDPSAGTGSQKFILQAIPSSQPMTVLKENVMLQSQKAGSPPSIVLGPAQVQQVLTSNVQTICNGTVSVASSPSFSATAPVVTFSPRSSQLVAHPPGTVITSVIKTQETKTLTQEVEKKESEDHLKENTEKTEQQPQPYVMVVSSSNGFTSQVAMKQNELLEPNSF
Sequence of ELF4 (Q99607 whole entry): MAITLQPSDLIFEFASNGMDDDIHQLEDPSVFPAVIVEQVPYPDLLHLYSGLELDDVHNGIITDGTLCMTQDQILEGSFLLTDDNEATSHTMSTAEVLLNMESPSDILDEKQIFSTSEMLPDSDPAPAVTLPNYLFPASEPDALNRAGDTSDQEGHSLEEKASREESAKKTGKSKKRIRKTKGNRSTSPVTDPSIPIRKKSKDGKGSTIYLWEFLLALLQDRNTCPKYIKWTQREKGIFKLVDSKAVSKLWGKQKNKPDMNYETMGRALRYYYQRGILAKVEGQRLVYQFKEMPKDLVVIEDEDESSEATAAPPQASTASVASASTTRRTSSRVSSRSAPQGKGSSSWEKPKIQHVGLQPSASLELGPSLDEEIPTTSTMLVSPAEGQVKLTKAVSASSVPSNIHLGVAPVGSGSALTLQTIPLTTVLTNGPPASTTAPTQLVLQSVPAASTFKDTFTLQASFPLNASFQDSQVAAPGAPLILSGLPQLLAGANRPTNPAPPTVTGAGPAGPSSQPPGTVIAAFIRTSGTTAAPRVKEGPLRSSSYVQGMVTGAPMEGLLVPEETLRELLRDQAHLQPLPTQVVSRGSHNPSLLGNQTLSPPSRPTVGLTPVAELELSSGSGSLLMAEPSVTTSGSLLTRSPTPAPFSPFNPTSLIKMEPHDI
Sequence of ETV5 (P41161 whole entry): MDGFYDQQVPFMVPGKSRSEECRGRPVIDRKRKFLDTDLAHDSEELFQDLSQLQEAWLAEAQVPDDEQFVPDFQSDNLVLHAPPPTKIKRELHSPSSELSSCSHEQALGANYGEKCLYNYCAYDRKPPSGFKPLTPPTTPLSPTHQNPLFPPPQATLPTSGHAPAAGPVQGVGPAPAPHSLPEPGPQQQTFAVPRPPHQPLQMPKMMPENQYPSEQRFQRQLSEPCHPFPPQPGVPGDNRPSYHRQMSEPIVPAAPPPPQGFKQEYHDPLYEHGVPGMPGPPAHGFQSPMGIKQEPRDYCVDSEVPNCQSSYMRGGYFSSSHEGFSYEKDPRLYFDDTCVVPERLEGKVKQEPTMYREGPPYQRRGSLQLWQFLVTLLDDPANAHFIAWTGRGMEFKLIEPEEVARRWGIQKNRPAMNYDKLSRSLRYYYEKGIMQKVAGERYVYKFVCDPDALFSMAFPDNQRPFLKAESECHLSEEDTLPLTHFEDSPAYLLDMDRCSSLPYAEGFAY
Sequence of HSF1 (Q00613 whole entry): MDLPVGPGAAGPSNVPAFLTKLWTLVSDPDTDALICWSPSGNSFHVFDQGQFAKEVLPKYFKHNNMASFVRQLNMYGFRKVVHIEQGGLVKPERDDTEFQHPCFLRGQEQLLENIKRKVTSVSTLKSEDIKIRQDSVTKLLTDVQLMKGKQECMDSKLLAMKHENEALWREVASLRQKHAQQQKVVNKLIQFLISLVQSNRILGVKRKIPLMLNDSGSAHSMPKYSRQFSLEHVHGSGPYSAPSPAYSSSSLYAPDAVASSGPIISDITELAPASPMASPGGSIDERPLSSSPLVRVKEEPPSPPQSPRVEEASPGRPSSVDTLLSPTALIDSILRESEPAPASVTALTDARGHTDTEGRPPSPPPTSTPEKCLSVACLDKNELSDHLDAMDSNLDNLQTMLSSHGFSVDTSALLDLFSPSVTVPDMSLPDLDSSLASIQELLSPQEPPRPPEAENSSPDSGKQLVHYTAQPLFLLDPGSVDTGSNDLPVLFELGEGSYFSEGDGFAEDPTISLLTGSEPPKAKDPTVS
Sequence of CRX (O43186 whole entry): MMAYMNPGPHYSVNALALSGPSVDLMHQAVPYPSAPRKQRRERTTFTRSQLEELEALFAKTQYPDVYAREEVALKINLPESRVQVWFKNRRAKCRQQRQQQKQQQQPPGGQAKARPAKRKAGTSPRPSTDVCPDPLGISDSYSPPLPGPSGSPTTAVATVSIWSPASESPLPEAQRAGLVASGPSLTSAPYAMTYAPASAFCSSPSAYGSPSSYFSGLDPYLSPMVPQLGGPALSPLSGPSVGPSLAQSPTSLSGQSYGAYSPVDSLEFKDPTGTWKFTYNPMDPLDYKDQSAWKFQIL
Sequence of SPIB (Q01892 whole entry): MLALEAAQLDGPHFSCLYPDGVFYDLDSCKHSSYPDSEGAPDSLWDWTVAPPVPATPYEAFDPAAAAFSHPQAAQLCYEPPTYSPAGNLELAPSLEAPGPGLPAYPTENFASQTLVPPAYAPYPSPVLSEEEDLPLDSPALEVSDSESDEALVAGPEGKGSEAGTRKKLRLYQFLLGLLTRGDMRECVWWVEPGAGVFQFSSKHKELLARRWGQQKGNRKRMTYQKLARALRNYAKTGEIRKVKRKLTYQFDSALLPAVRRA
Sequence of ETV1 (P50549 whole entry): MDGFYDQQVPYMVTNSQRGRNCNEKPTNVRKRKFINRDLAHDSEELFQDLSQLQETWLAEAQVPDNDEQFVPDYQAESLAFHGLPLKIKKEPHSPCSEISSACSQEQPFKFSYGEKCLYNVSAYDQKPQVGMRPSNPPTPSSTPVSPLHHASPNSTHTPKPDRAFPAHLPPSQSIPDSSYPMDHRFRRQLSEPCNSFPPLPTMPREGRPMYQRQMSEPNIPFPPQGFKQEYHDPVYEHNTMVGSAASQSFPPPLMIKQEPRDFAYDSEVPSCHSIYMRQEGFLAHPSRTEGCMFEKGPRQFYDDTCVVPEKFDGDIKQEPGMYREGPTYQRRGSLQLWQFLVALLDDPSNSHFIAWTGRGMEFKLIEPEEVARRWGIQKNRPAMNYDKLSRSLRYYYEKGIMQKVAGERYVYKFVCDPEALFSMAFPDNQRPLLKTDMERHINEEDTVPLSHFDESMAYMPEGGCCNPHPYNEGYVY

What does the source list for CTCTTT?
binding signal (FLI1): 1.37 fold enrichment (6-mer frequency, TF over GST control); binding signal (ELK1): 1.33 fold enrichment (6-mer frequency, TF over GST control); binding signal (GABPA): 1.39 fold enrichment (6-mer frequency, TF over GST control); binding signal (ERG): 1.43 fold enrichment (6-mer frequency, TF over GST control); binding signal (ELF1): 1.53 fold enrichment (6-mer frequency, TF over GST control); binding signal (EHF): 1.55 fold enrichment (6-mer frequency, TF over GST control); binding signal (SPI1): 2.23 fold enrichment (6-mer frequency, TF over GST control); binding signal (SPIB): 1.42 fold enrichment (6-mer frequency, TF over GST control); binding signal (ELK3): 1.66 fold enrichment (6-mer frequency, TF over GST control); binding signal (FEV): 1.47 fold enrichment (6-mer frequency, TF over GST control); binding signal (ETV5): 1.42 fold enrichment (6-mer frequency, TF over GST control); binding signal (HSF1): 1.4 fold enrichment (6-mer frequency, TF over GST control); binding signal (SPIC): 1.35 fold enrichment (6-mer frequency, TF over GST control); binding signal (ELF4): 1.44 fold enrichment (6-mer frequency, TF over GST control); binding signal (ELK4): 1.31 fold enrichment (6-mer frequency, TF over GST control); binding signal (ETV2): 1.58 fold enrichment (6-mer frequency, TF over GST control); binding signal (ELF3): 1.4 fold enrichment (6-mer frequency, TF over GST control); binding signal (CRX): 1.53 fold enrichment (6-mer frequency, TF over GST control); binding signal (ETV1): 1.44 fold enrichment (6-mer frequency, TF over GST control)

— paper PMC7862700, “An all-to-all approach to the identification of sequence-specific readers for epigenetic DNA modifications on cytosine”
